Assay [1] can be described thus: qHTS assay to identify small molecule agonists of the hypoxia (HIF-1) signaling pathway - cell viability counter screen (AID 1224844; calls by dose curve; also: nearly all actives have a fitted effect of over 50% in size). An outline of the steps:
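Same wells as the HIF-1 reporter screen; ME-180 cells carrying HRE-bla, 17 hr treatment at 37C; CellTiter-Glo luminescence read after 30 min at room temperature.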
For orientation: Quantitative high-throughput screening tests each substance at several concentrations.

Assay [2] in a line: qHTS assay to identify small molecule agonists of H2AX (AID 1224845; active = well fitted activation curve with a large enough effect in the signal ratio in the repeat runs, not every such curve was filed as active; the % refers to the signal ratio; also: potency is read from the fitted curve at half-maximal effect). An outline of the steps:
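Wild-type CHO-K1 cells, plated overnight, exposed 3hr at 37C to 15 concentrations (0.76% DMSO final). Lysed, then HTRF anti-pH2AX (S139) cryptate and anti-H2AX-d2 antibodies, 24 hr room temperature; 665/620 nm emission read.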

A short description of assay [3]: qHTS assay to identify small molecule agonists of the hypoxia (HIF-1) signaling pathway (AID 1224846; active = well fitted activation curve with a large enough effect in the signal ratio in the repeat runs, not every such curve was filed as active; the % refers to the signal ratio). An outline of the steps: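 In ME-180 cells bearing an HRE-bla construct, 17 h treatment with DMSO-dissolved compounds at 37C was followed by CCF4-AM loading to quantify reporter induction.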
Assay [4] in a line: qHTS assay to identify small molecule agonists of H2AX - cell viability counter screen (AID 1224847; calls by dose curve; also: top concentration of the series differs between compounds; nearly all actives have a fitted effect of over 30% in size). An outline of the steps:
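CHO-K1 cells plated overnight at 37C, then exposed 3 h at 37C to compounds at 15 concentrations (0.76% DMSO final). Viability by CellTiter-Glo luminescence after 30 min at room temperature.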

Assay [5] in a line: qHTS RealTime-Glo MT Cell Viability Assay in HepG2 cells - 24 hour (AID 1224867). Also: nearly all actives have a fitted effect of over 50% in size. An outline of the steps:
(§1)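 HepG2 suspension premixed with RealTime-Glo reagents is plated at 600 cells per well and left 5 h at 37 C/5% CO2. Compounds in DMSO then go in, and bioluminescence reflecting viable cell number is recorded over 40 h.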

Assay [6] is described as follows: qHTS RealTime-Glo MT Cell Viability Assay in HEK293 cells - 32 hour (AID 1224868). Also: top concentration of the series differs between compounds; nearly all actives have a fitted effect of over 50% in size. An outline of the steps:
(§2)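 Reads taken at 0, 8, 16, 24, 32 and 40 h from the same wells. HEK293 cells (600/well) carried RealTime-Glo reagents from seeding, with compound added after a 5 h settle at 37 C.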

Assay [7] can be described thus: A CellTox Green Cytotoxicity Assay to monitor cytotoxicity in HEK293 cells - 0 hour (AID 1224869). Also: nearly all actives have a fitted effect of over 50% in size. An outline of the steps: (§3)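 Homogeneous no-lysis format: HEK293 cell suspension mixed with CellTox Green reagent, seeded, incubated 5 h at 37 C/5% CO2, then dosed by pintool with compound in DMSO.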
A short description of assay [8]: qHTS RealTime-Glo MT Cell Viability Assay in HepG2 cells - 40 hour (AID 1224870). Also: nearly all actives have a fitted effect of over 50% in size. The procedure, abridged:
(§4)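 HepG2 cells (600/well) mixed with RealTime-Glo MT reagent, settled 5 h at 37 C/5% CO2 before compound addition. Nonlytic NanoLuc luminescence from viable-cell prosubstrate reduction read repeatedly during 40 h treatment at 37 C.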

Assay [9] can be described thus: A CellTox Green Cytotoxicity Assay to monitor cytotoxicity in HEK293 cells - 40 hour (AID 1224871). Also: nearly all actives have a fitted effect of over 45% in size. An outline of the steps: as §3
A short description of assay [10]: qHTS RealTime-Glo MT Cell Viability Assay in HepG2 cells - 8 hour (AID 1224873). Also: nearly all actives have a fitted effect of over 55% in size. The procedure, abridged:
as §4

Assay [11] can be described thus: qHTS RealTime-Glo MT Cell Viability Assay in HEK293 cells - 40 hour (AID 1224874). Also: nearly all actives have a fitted effect of over 50% in size. Also: potency is read from the fitted curve at half-maximal effect. The conditions noted are these: RealTime-Glo luminescence; max response: active compounds read low. An outline of the steps:
(§5)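 Measured as luminescence from the same continuously cultured HEK293 wells at successive time points (0, 8, 16, 24, 32, 40 h) after compound addition. Reagent present from seeding; dosing at 5 h; incubation 37 C.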

Assay [12] in a line: A CellTox Green Cytotoxicity Assay to monitor cytotoxicity in HEK293 cells - 24 hour (AID 1224875). Also: series mostly up to about 77 µM; nearly all actives have a fitted effect of over 45% in size. An outline of the steps: as §3
Assay [13] in a line: A CellTox Green Cytotoxicity Assay to monitor cytotoxicity in HepG2 cells - 16 hour (AID 1224876). Also: nearly all actives have a fitted effect of over 45% in size. The procedure, abridged:
(§6)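 Fluorescent DNA-binding dye, 600 HepG2 cells/well, 5 h preincubation then compound in DMSO; same plates read at 0–40 h, 37 C.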

Assay [14] in a line: qHTS RealTime-Glo MT Cell Viability Assay in HepG2 cells - 32 hour (AID 1224877). Also: nearly all actives have a fitted effect of over 55% in size. The procedure, abridged: as §1
The nature of assay [15]: A CellTox Green Cytotoxicity Assay to monitor cytotoxicity in HepG2 cells - 24 hour (AID 1224878). Also: nearly all actives have a fitted effect of over 45% in size. An outline of the steps:
as §6

The nature of assay [16]: A CellTox Green Cytotoxicity Assay to monitor cytotoxicity in HepG2 cells - 40 hour (AID 1224879). Also: nearly all actives have a fitted effect of over 40% in size. An outline of the steps:
as §6

A short description of assay [17]: qHTS RealTime-Glo MT Cell Viability Assay in HEK293 cells - 16 hour (AID 1224872). The procedure, abridged:
as §2

A short description of assay [18]: qHTS RealTime-Glo MT Cell Viability Assay in HEK293 cells - 0 hour (AID 1224880). An outline of the steps: as §5

Each structure is given as a SMILES string. Unmarked numbers belong to inactive results. Results filed as inconclusive are left out. Calls of active or inactive are those of the source. Unless noted, calls follow the shape of the dose curve; as a rule, active = well fitted curve in the direction sought with a large enough effect in the repeat runs; inconclusive = weak or mixed curves; inactive = no such curve, though single readings can be large; an effect the other way counts as inactive or inconclusive.
% is scaled to controls: 0 for no effect and ±100 for the full control effect.

In the case of `N#Cc1c(F)cccc1F`, the Potency result in assay [1], in [2], in [4], in assay [5], in [6] and in assay [7] was “inactive” each time. The Potency result in [8], in [9], in assay [10], in assay [12], in assay [13] and in assay [14] was “inactive” each time. Also, the Potency result in assay [15] and in assay [16] was “inactive” in each case. The result in [3] was inactive. In addition, the max response in [11] is -15.1%.

In the case of `CCCC(=O)OCC`, the Potency result in assay [1], in assay [2], in assay [4], in assay [5], in assay [7] and in [8] was “inactive” throughout. Besides, the Potency result in assay [9], in assay [17], in assay [10], in assay [12], in assay [13] and in assay [14] was “inactive” each time. In addition, the Potency result in assay [15], in assay [16] and in assay [18] was “inactive” throughout. Besides, the compound was called inactive in assay [3]. Further, the max response in assay [11] is 20%.

For the compound `FC(F)(F)C(F)(F)C(F)(F)C(F)(F)C(F)(F)C(F)(F)CCI`, the Potency result in assay [1], in assay [2], in [4], in assay [5], in [7] and in assay [8] was “inactive” in each case. Moreover, the Potency entry in [9], in assay [17], in assay [10], in assay [12], in [13] and in [14] was “inactive” throughout. Further, the Potency result in [15] and in assay [16] was “inactive” each time. Further, in [3], the call was inactive. For the same compound, the max response in assay [11] is -0.265%.

On to `CCOC(=O)CC(=O)c1cc(F)c(Cl)nc1Cl`, for which the Potency entry in assay [1], in [2], in [4], in assay [5], in assay [7] and in assay [8] was “inactive” throughout. Moreover, the Potency entry in assay [10], in assay [13], in assay [14], in assay [15] and in assay [16] was “inactive” in each case. In addition, the compound was called inactive in assay [3].

Turning to `O=C(O)c1cn(C2CC2)c2cc(Cl)c(F)cc2c1=O`, the Potency entry in assay [1], in assay [2], in [4], in [5], in [8] and in assay [10] was “inactive” each time. Also, the Potency entry in assay [13], in assay [14], in [15] and in assay [16] was “inactive” each time. Further, the result in assay [3] was inactive.

Turning to `Oc1ccc(Sc2ccc(O)cc2)cc1`, the Potency result in assay [1], in assay [4], in [5], in [7], in assay [8] and in assay [9] was “inactive” each time. The Potency result in [10], in assay [12], in assay [13], in assay [14], in assay [15] and in [16] was “inactive” each time. Moreover, the Potency in assay [2] is 83.9 µM (active); in [11], 22.9 µM (active). Besides, the call in assay [3] was inactive.

With `O=c1[nH]cnc2ccccc12`, the Potency entry in [1], in [2], in assay [4], in [5], in [6] and in assay [7] was “inactive” in each case. The Potency entry in [8], in assay [9], in assay [10], in [12], in assay [13] and in assay [14] was “inactive” throughout. For the same compound, the Potency result in assay [15], in assay [16] and in assay [18] was “inactive” each time. Also, the compound was classed as inactive in assay [3]. Moreover, in assay [11], the max response is -7.9%.

In the case of `CCCCCCCCCCCCCCCCCBr`, the activity change, negative = cytotoxicity was 2.27% [at 15.8 µM] in assay [1], 1.9% [at 31.6 µM] in [4] and 0.544% [at 15.8 µM] in [5]. Moreover, the activation (H2AX phosphorylation) in assay [2] was -1.13% [at 31.6 µM]. Moreover, the activation in assay [3] is -0.885% [at 15.8 µM]. Besides, the activity change, negative = cytotoxic in [6] was 6.52% [at 15.8 µM]; in [8] it was 11.3% [at 15.8 µM]; in assay [14] it was 4.28% [at 15.8 µM]. In addition, the cytotoxicity in assay [7] was -0.244% [at 15.8 µM]; in [15], -11% [at 15.8 µM]. Besides, the cytotoxicity increase is -9.92% [at 15.8 µM] in [9], -9.75% [at 15.8 µM] in assay [13] and -11.7% [at 15.8 µM] in [16]. For the same compound, the viability change, negative = cytotoxic in assay [10] was -6.16% [at 15.8 µM]. The max response in assay [11] is 3.16%. Moreover, in assay [12], the activity change is -8.25% [at 15.8 µM, active compounds read high].

Values taken from PubChem BioAssay (Tox21).
